Results taken from the supplement of paper PMC6555819.

Legend:
Assay in all cases: PBM binding z-score (relative to random genomic background probes); higher = stronger binding; sequences stand for … in GC…GCGATTGACAGCGTAGAATGAAGG
[1] = test system: FXR:RXRa (NR concentration 270 nM, RXRa partner concentration 90 nM)
In short: (§1)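 For binding z-scores, the reference was random background probes on custom Agilent 4×180K protein-binding microarrays. These arrays were incubated 1 h with ligand-free nuclear receptor dimers in PBS pH 7.4, 2% milk, 0.02% Triton X-100, 1 mM DTT, 0.2 mg/mL BSA and 0.4 mg/ml salmon testes DNA. Fluorescence was scanned after antibody detection of each partner (one per run) and regression-normalized.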

[2] = test system: LXRa:RXRa (NR concentration 270 nM, RXRa partner concentration 90 nM)
In short: as §1

[3] = test system: LXRa homodimer (NR concentration 270 nM)
In short: as §1

[4] = test system: LXRb:RXRa (NR concentration 270 nM, RXRa partner concentration 90 nM)
In short: as §1

[5] = test system: LXRb homodimer (NR concentration 270 nM)
In short: as §1

[6] = test system: PPARa:RXRa (NR concentration 270 nM, RXRa partner concentration 90 nM)
In short: as §1

[7] = test system: PPARg:RXRa (NR concentration 180 nM, RXRa partner concentration 90 nM)
In short: as §1

[8] = test system: PPARg:RXRa 270nM:90nM, anti-RXR (NR concentration 270 nM, RXRa partner concentration 90 nM)
In short: as §1

[9] = test system: PPARg:RXRa 30nM:10nM, anti-RXR (NR concentration 30 nM, RXRa partner concentration 10 nM)
In short: as §1

[10] = test system: PPARg:RXRa 90nM:30nM, anti-RXR (NR concentration 90 nM, RXRa partner concentration 30 nM)
In short: as §1

| Sequence | PBM binding z-score [1] | PBM binding z-score [2] | PBM binding z-score [3] | PBM binding z-score [4] | PBM binding z-score [5] | PBM binding z-score [6] | PBM binding z-score [7] | PBM binding z-score [8] | PBM binding z-score [9] | PBM binding z-score [10] |
| --- | --- | --- | --- | --- | --- | --- | --- | --- | --- | --- |
| ATCTCTAGGTAAAGATCGTTCAGTGAATGCAAAT | -0.176 | 1.87 | -0.123 | 0.339 | 0.387 | 0.218 | 0.287 | 0.923 | 0.249 | 0.749 |
| AGAACGAGGGCACGCTGAGTTGATAGGAGAGTAG | 0.875 | 0.502 | -0.34 | 0.213 | -0.689 | 2.07 | 2.14 | 1.82 | 0.367 | 1.14 |
| TGAATGAGGTCATAAGATCAGGGAACGTTGCAAA | 7.31 | 5.47 | 0.779 | 4.4 | 1.39 | 5.96 | 6.96 | 6.58 | 4.09 | 6.04 |
| CGTCCAAAGTCAGCAGGTCAGTGAAAGCGACGTG | 0.237 | 0.521 | 0.0163 | 0.578 | -0.765 | 1.24 | -0.0107 | 0.0351 | -0.634 | -0.432 |
| CCTAACGGGTCAAGGTTATAGCACGGGTGGTACG | 4.72 | 3.16 | 0.175 | 2.46 | 0.225 | 4.48 | 3.41 | 3.67 | 1.21 | 2.39 |
| CTACCAAGGTAAACAAGGTCGTTGATTACTATTC | 0.877 | 1.37 | 0.268 | 1.56 | -0.376 | 1.57 | 0.314 | 0.42 | -0.128 | 0.258 |
| TCTGCTTGGTCAGTTGGTCAGCTAACGAGCTGCC | -0.433 | -0.4 | -1.02 | -0.763 | -0.0318 | -0.161 | -1.11 | 0.771 | 1.04 | 0.933 |
| AGAATGAGGTTATTAAGATCAGAGAATTGCGGTC | 1.56 | 1.62 | 0.0516 | 1.19 | 0.109 | 2.71 | 1.59 | 1.75 | 0.553 | 1.22 |
| CCTCGGAGGACAGAAGGTCGGAGCTGTCCGCTTT | -0.221 | -0.259 | -0.611 | -0.529 | -0.931 | -0.47 | -0.973 | -0.664 | -1.51 | -1.26 |
| TCTAGCAGGCCAGAGCGTCACTCAAGAGGTACGG | -0.546 | -0.726 | -0.841 | -1.08 | -1.75 | -0.0685 | 0.266 | 0.612 | 1.11 | 0.674 |
| CCGACTGGGGCAAAGGTTTCCATACTCAGTACGA | -0.478 | -0.199 | -0.443 | 0.175 | -1.02 | 3.35 | 8.18 | 7.78 | 8.2 | 9.01 |
| CCGACTGCGGCAGAAAGGTTACCATACCATCCGG | 0.417 | 0.665 | -0.0134 | 1.08 | -0.692 | 1.85 | 1.33 | 2.53 | 0.645 | 2.19 |
| CGTCCAAGGACAGAGAGGTCAGTGAATGCCGAGT | 1.59 | 1.6 | 1.09 | 1.72 | -0.627 | 2.13 | 0.584 | 0.665 | -0.328 | -0.223 |
| CCTACTGGGCCACGAAATGTCATTGATTCAGTGA | -0.161 | -0.0585 | -0.34 | -0.341 | -0.393 | 0.653 | 1.58 | 1.24 | -0.144 | 0.475 |
| TCCCGGAGGACACGAAAGGTCAGAGCTCGACATC | 3.13 | 3.95 | 2.89 | 2.93 | -0.374 | 3.45 | 1.51 | 2.59 | 2.05 | 2.49 |
| ACAGAAAGGTGAGTGAAGGTAACTCAGCTGGACG | 1.15 | 0.894 | -0.288 | 0.22 | -0.612 | 1.81 | 1.25 | 1.23 | 0.0865 | 0.656 |
| TCATATAGGTAATACAGGTGGAAGTCGGCATCTA | 1.45 | 1.49 | 0.307 | 0.555 | 0.553 | 1.31 | 1.07 | 2.33 | 3.98 | 3.14 |
| ATCTGTAGGTAAAAGTTCAGTGAATCCCGAGGAT | 0.442 | 1.21 | 0.955 | 0.989 | 0.43 | 4 | 8.09 | 7.62 | 7.35 | 8.71 |
| CCTACTGGGCCATTCAGAGGTCGTTGATCATATG | 0.36 | 0.813 | 0.735 | 0.964 | -0.712 | 1.97 | 0.916 | 1.26 | -0.074 | 0.672 |
| ATATGTAGGCTAGCTGGGGTCATTCAGACTAGGC | 3.46 | 3.2 | 1.14 | 3.49 | -0.151 | 4.32 | 3.2 | 3.64 | 1.1 | 2.83 |
| ATACCAAGGTGATCGCGAGGTCGTTGATACTAAC | 1.6 | 0.914 | 0.243 | 1.06 | -0.19 | 1.62 | 0.486 | 0.381 | -0.106 | 0.108 |
| TCTGCTAGGTCAGTGGGTCAGCTAACGAGCTGCC | 1.49 | 1.09 | -0.548 | 0.738 | 0.0153 | 3.41 | 5.03 | 4.53 | 2.11 | 3.51 |
| TCATATAGGTAAACAGCTGAAAGTCCGTAAGTTA | 1.09 | 0.759 | 0.185 | 0.758 | -0.215 | 1.37 | 0.75 | 2.36 | 3.9 | 3.19 |
| ATCGAAAGGACGAGGTGAGTATAGAGAAAGGGAA | 0.588 | 0.168 | -0.177 | -0.191 | -0.00522 | 0.0333 | 0.589 | -0.152 | 0.508 | 0.313 |
